Experimental data from article PMC5540273 (PLoS ONE, 2017).

Tests used:
Conditions in all cases: concentration: 1 μM, replicates: in singlicate; n = 1
[1] = system: CAMK1B
[2] = system: CAMK1D
[3] = system: CAMK1G
[4] = system: CAMK1
[5] = system: CAMK2A
[6] = system: CAMK2B
[7] = system: CAMK2D
[8] = system: CAMK2G
[9] = system: CAMK4
[10] = system: CAMKK1
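Note: KINOMEscan kinase panel screen.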

| SMILES | %Inh [1] [%] | %Inh [2] [%] | %Inh [3] [%] | %Inh [4] [%] | %Inh [5] [%] | %Inh [6] [%] | %Inh [7] [%] | %Inh [8] [%] | %Inh [9] [%] | %Inh [10] [%] |
| --- | --- | --- | --- | --- | --- | --- | --- | --- | --- | --- |
| CCn1c(-c2ccccn2)nc2cnccc21 [SB-736398] | 34 | 0 | 0 | 0 | 0 | 0 | 0 | 0 | 0 | 0 |
| Cl.c1ccc(-c2n[nH]cc2-c2ccnc(-c3ccc(CN4CCOCC4)cc3)c2)nc1 [GW776245] | 0 | 27 | 0 | 22 | 2 | 5 | 11 | 13 | 0 | 26 |
| Cc1cccc(-c2nc(Nc3ccc4[nH]ncc4c3)c3ccccc3n2)n1 [GW857175] | 0 | 0 | 0 | 0 | 15 | 3 | 0 | 0 | 0 | 0 |
| Fc1cc(Cl)ccc1Nc1ccnc2cc(-c3ccc(CN4CCCCC4)o3)ccc12 [GW560116] | 0 | 8 | 0 | 3 | 0 | 0 | 8 | 26 | 0 | 4 |
| Cc1c(Cn2ccn3c(=O)cc(N4CCOCC4)nc23)cccc1C(F)(F)F [GSK2289044] | 0 | 7 | 13 | 0 | 83 | 79 | 18 | 32 | 5 | 9 |
| COc1ccc2nc(-c3cccc(C)n3)nc(Nc3ccncc3)c2c1 [GSK204919] | 0 | 2 | 0 | 5 | 0 | 0 | 0 | 3 | 0 | 0 |
| Cc1cccc(-c2nc(-c3ccc(S(C)(=O)=O)cc3)sc2-c2ccnc(NCCc3ccccc3)c2)c1 | 0 | 0 | 16 | 31 | 0 | 0 | 7 | 9 | 0 | 13 |
| O=C1NC(=O)C(N2CCc3ccccc32)=C1c1ccccc1Cl [SB-373598] | 41 | 65 | 0 | 67 | 20 | 0 | 18 | 22 | 10 | 4 |
| CC(C)(C)c1ccc(C(=O)Nc2cn3cc(-c4cccnc4)ccc3n2)cc1 | 24 | 38 | 12 | 4 | 6 | 7 | 24 | 10 | 0 | 21 |
